From PubChem BioAssay (NCI)
Compounds without any hit were thinned out: in the full panel of roughly 79,000, 15% have a hit. Values without a mark were called inactive. Active and inactive are the calls of the source. No stated cut-off is given here; in the data, active means growth inhibition above about 70%; inactive means the rest.

Assays:
[1] = NCI Yeast Anticancer Drug Screen. Data for the rad50 strain (AID 155);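 further: 0% = growth of vehicle-only cultures of the same strain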; details: S. cerevisiae rad50 strain growth inhibition; at 50.0 µM; hits give high values
How it was run: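 Growth of the mutant yeast was measured after compound exposure and referenced to vehicle-treated cultures.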

[2] = NCI Yeast Anticancer Drug Screen. Data for the mec2-1 strain (AID 157); details: S. cerevisiae mec2-1 strain, at 50.0 µM, hits give high values
How it was run: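 Readout is yeast growth inhibition, normalised to vehicle-treated controls, in the mec2-1 strain exposed to compound.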

[3] = NCI Yeast Anticancer Drug Screen. Data for the sgs1 mgt1 strain (AID 161);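 further: 0% = growth of cultures given vehicle only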; details: S. cerevisiae sgs1 mgt1 strain, at 50.0 µM, hits give high values
How it was run: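 This yeast growth screen uses a strain with defined DNA-repair lesions; compound-treated growth is compared with vehicle-treated growth.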

[4] = NCI Yeast Anticancer Drug Screen. Data for the cln2 rad14 strain (AID 165);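 further: 0% = growth equal to vehicle treated cultures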; details: S. cerevisiae cln2 rad14 strain, at 50.0 µM, hits give high values
How it was run: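 Relative to vehicle controls, growth inhibition of compound-treated cln2 rad14 yeast was recorded.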

[5] = NCI Yeast Anticancer Drug Screen. Data for the bub3 strain (AID 167); details: S. cerevisiae bub3 mutant strain, at 50.0 µM, hits give high values
How it was run: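 Whole-cell yeast assay. The mutant strain was incubated with compounds, and growth inhibition was determined by comparison with vehicle-treated cells.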

[6] = NCI Yeast Anticancer Drug Screen. Data for the mlh1 rad18 strain (AID 175); details: S. cerevisiae mlh1 rad18 strain growth inhibition; at 50.0 µM; hits give high values
How it was run: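 Test agents were incubated with a yeast strain of defined genotype (DNA damage repair defect). Inhibition of growth was derived by comparison with vehicle-exposed cultures.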

Compound	growth inhibition [1] [%]	growth inhibition [2] [%]	growth inhibition [3] [%]	growth inhibition [4]	growth inhibition [5] [%]	growth inhibition [6] [%]
Cn1c(=O)n2n(c1=O)C1C=CC2C2C=C(c3ccccc3)C21 (centres undefined)	-18.4	-1.35	-0.8	1.75%	36.5	0.3
CCOC(=O)Nc1ccn(C2OC(COC(C)=O)C(OC(C)=O)C2OC(C)=O)c(=O)n1 (centres undefined)	19.9	-11.4	15.1	-46.4%	-1.9	8.3
C/C=C(/C)C(=O)O[C@H]1C(C)=C[C@]23C(=O)[C@@H](C=C(COC(C)=O)[C@@H](O)[C@]12O)[C@H]1[C@@H](C[C@H]3C)[C@@]1(C)OC(=O)/C(C)=C\C	58.7	60.4	60.6	76.3% (active)	56.8	59.2
C(=N\OCc1ccccc1)/c1ncccc1C1OCCO1	-10.6	-23.1	-0.5	20.2%	-5.8	-8.75
O=C(CN1CCCCC1)NC(=O)c1ccccc1	-8.8	-11.6	-7.8	-9.15%	0.65	-7.5
COC(=O)CC#N	-13.3	4.9	10.1	-2.75%	-1.2	-13.3
CCN(CC)CCNc1ccc(C)c2sc3ccc(N)cc3c(=O)c12	30.3	18.1	8.9	28.3%	-0.35	19.8
CC(C)=CC1C(C(=O)SCc2cc3c(cc2Br)OCO3)C1(C)C (centres undefined)	0.95	-6.05	-10.2	6.25%	5.6	6.5
O=C1C=C(Cl)C(=O)O1	8.85	10.2	-8.8	-9.1%	-8	15.6
O=c1c2c(oc3cc(OCC4CO4)ccc13)CCC2 (centres undefined)	-0.4	-7.7	-28.2	-24.9%	-9.05	-21.4
CCOC(=O)c1nn2c(nc1=O)sc1ccc3ccccc3c12	-22	-5.7	7.8	32.1%	25	2.05
CC(C)CN(CC(C)C)/N=C/c1cc([N+](=O)[O-])ccc1O	-11.7	9	-4.9	-3.65%	-12.9	-14.8
O=C(N/N=C\c1ccncc1)Nc1ccc(N=Nc2ccccc2)cc1	13.2	6.05	17.6	-2.6%	5.9	19.6
CCCCCCNC(CC(N)=O)C(=O)O (centres undefined)	-13.2	3.85	11.3	2.45%	-12.8	-26.2
CCc1ccc([OH2+])c(C(=O)[O-])c1.CCc1ccc([OH2+])c(C(=O)[O-])c1.CCc1ccc([OH2+])c(C(=O)[O-])c1.CCc1ccc([OH2+])c(C(=O)[O-])c1.[Cu+2].[Cu+2]	18.9	2.5	21.6	29.3%	8.75	20.9
CCOC(=O)C(C(=O)OCC)=C(N)C(Cl)(Cl)Cl	0.2	-1.6	-9.9	14.8%	11.7	-1.9
O=C(CCc1cc(O)cc(O)c1)NCCc1cc(O)cc(O)c1	6.55	5.9	17.4	26.4%	8.8	-46
CNc1ncc(-c2nnnn2-c2ccccc2)c(CN(C)C)n1	-36	-3.05	-3.4	5.1%	-3.45	25.2
O=c1[nH]nc(-c2ccccc2)c2c1[nH]c1ccccc12	-13.8	-15.7	-0.85	-33.9%	-12.4	-12.1
CC(NC(=O)NCCCl)c1cccc2ccccc12 (centres undefined)	-7.25	-1.25	-2.4	44.2%	-8.25	5.15

Compound	growth inhibition [1] [%]	growth inhibition [2] [%]	growth inhibition [3] [%]	growth inhibition [4]	growth inhibition [5] [%]	growth inhibition [6] [%]
CCOP(=O)(OCC)C(C)(CC)NC1=NC(C(F)(F)F)(C(F)(F)F)NC(=O)N1 (centres undefined)	-2.2	-10.2	-3.3	1%	-0.5	-0.15
CC1CN(CC2COc3ccccc3O2)C(C)CN1 (centres undefined)	61.8	17.4	57.2	58.5%	53.4	34.2
Cc1ccc2[nH]c3c(ncc4[nH]c5ccccc5c43)c2c1	59.3	44.1	62.8	52.1%	62.9	62
O=C(O)c1ccccc1-c1ccccc1C(=O)O	-3.95	-9.6	-10.9	-41.2%	-1.8	9
O=C(O)c1cc(-c2ccccc2O)nc2ccccc12	-19.5	-7.1	-5.2	16.3%	-1.35	-1.5
COc1c(OC)c(C(C)C)c2c(c1C(=O)O)C(=O)OC2=O	-5.6	10.9	11.2	-14.9%	-7.5	-7.75
CC(=O)O[C@@H]1[C@@H](C)[C@]2(CC(c3ccoc3)OC2O)C2CCC3O[C@]3(C)[C@]2(C)[C@@H]1OC(C)=O (some centres undefined)	-16	-20.1	-42.6	-12.2%	-39.5	-28.4
O=C(O)c1ccccc1/C=N\N(CCO)C1=NCCN1	21.4	13.1	13.9	-25.1%	2.95	19
O=c1c2ccccc2n2n1Cc1ccccc1C2	38.1	9.1	-11.5	6.95%	12.2	59.4
CC1=COCCO1	-9.9	-9.35	-9.35	6.85%	12.7	0.5
CC(C)(CC1(C)NC(=O)NC1=O)OCc1ccccc1 (centres undefined)	-0.5	-30.1	-14.8	-24.2%	-45.8	1.95
CCCCCCCCCC(=O)N/N=C/c1ccccc1Cl	9.95	36.1	29.6	-9.5%	19.3	30.4
O=C(c1ccccc1)c1nc2c(Cl)ccc(Cl)c2cc1C(Br)Br	37.1	20.8	44	45.2%	38.1	44.1
COC(=O)c1ccc(CS(=O)(=O)c2ccccc2)cc1	2	-6.3	4.6	7.1%	14.7	-11.5
O=C(CSc1nnc(-c2ccc(N=Cc3ccc(Cl)cc3)cc2)o1)Nc1ccc(Cl)cc1	3.1	-41	-2.25	-66%	-11.8	0
COc1cccc(C[n+]2cc([O-])on2)c1	-16.1	26.1	-3.3	-27.5%	21.1	18.4
O=C(N/N=C1\CCc2ccccc2C1)N/N=C1\CCc2ccccc2C1	20.4	17.1	11.7	-5.85%	-18.9	9.6
Nc1ccc2cn[nH]c2c1	3.5	-11.6	-6.95	-10.4%	5.8	-2
CN(C)c1ccc(C(=O)CCCN2CCC(O)(c3ccc(Cl)cc3)CC2)cc1	37.4	14.8	36.6	6.4%	18.1	21.9
